Results published in PubChem BioAssay (NCI).
The panel holds about 83,000 compounds, 20% with a hit somewhere; the sample as a whole holds those more often.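 Each cell line was grown in a 96-well plate and treated with one concentration of compound for 48 hours. Values below 10 were considered active.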 Calls of active or inactive are those of the source.

Legend:
Test in all cases: NCI-60 one-dose screen, 48 h (100 = growth as untreated, 0 = no growth, -100 = all killed)
Conditions in all cases: 10 µM unless noted
[1] = tested on: NCI-H23 lung
[2] = tested on: NCI-H226 lung
[3] = tested on: NCI-H322M lung
[4] = tested on: HOP-62 NSCLC
[5] = tested on: NCI-H460 lung
[6] = tested on: HOP-92 NSCLC
[7] = tested on: NCI-H522 lung
[8] = tested on: A549/ATCC NSCLC
[9] = tested on: 786-0 renal
[10] = tested on: COLO 205 colon

Measured: growth

CC(C)(C)[Si](C)(C)OCC1OC(n2cnc3c(N)ncnc32)CC1OS(C)(=O)=O (stereo not given)
inactive: [1] 106% | [2] 101% | [3] 109% | [4] 104% | [5] 105% | [6] 98.5% | [7] 99% | [8] 99.4% | [9] 103% | [10] 110%

CCC(C)C1CCC(O)CC1 (stereo not given)
inactive: [1] 96.3% | [2] 101% | [3] 100% | [4] 110% | [5] 108% | [6] 102% | [7] 101% | [8] 103% | [9] 100% | [10] 112%

CC(C)(N)CO[C@H]1C[C@H]2CC[C@@]1(C)C2(C)C
inactive: [1] 94.7% | [2] 88.5% | [3] 96.5% | [4] 106% | [5] 97.8% | [6] 89.2% | [7] 92.4% | [8] 96.8% | [9] 97.6% | [10] 109%

CC(C)N(CCCC#N)C(C)C
inactive: [1] 104% | [2] 114% | [3] 104% | [4] 98.6% | [5] 105% | [6] 85.8% | [7] 108% | [8] 93.9% | [9] 100% | [10] 110%

O=C1Nc2ccccc2/C1=C\c1ccccc1O
inactive: [1] 82.6% | [2] 93.2% | [3] 80.5% | [4] 87.9% | [5] 98.7% | [6] 46.6% | [7] 61.6% | [8] 114% | [9] 98.8% | [10] 124%

COC(=O)c1ccc([N+](=O)[O-])c(C)c1
inactive: [1] 107% | [2] 102% | [3] 93.2% | [4] 98.5% | [5] 105% | [6] 90.4% | [7] 107% | [8] 107% | [9] 103% | [10] 111%

COC1(OC)C2(Cl)C(Cl)=C(Cl)C1(Cl)C1COCC12 (stereo not given)
inactive: [1] 109% | [2] 93.6% | [3] 104% | [4] 96.5% | [5] 86.8% | [6] 105% | [7] 79.5% | [8] 64% | [9] 104% | [10] 113%

Cc1cc(C(=O)c2ccccc2)cc(C)c1O
inactive: [1] 98.2% | [2] 99.2% | [3] 101% | [4] 95.2% | [5] 110% | [6] 74.3% | [7] 104% | [8] 102% | [9] 100% | [10] 103%

Clc1ccc(/C=C/c2ccccn2)cc1
inactive: [1] 91.2% | [2] 101% | [3] 107% | [4] 94.7% | [5] 104% | [6] 56.3% | [7] 87.1% | [8] 92.2% | [9] 98.1% | [10] 105%

Cc1cc(Cc2ccccc2)c(O)c(Cc2ccccc2)c1
inactive: [1] 82.5% | [2] 85.9% | [3] 97.3% | [4] 85.5% | [5] 99.4% | [6] 90% | [7] 78% | [8] 76.5% | [9] 86.6% | [10] 106%

Cc1ccc(NC(=O)c2ccccc2Cl)cc1
inactive: [1] 102% | [2] 108% | [3] 113% | [4] 113% | [5] 101% | [6] 75.5% | [7] 98.6% | [8] 106% | [9] 105% | [10] 120%

CSc1nc2[nH]ncc2c(=O)[nH]1
inactive: [1] 94.8% | [2] 91.4% | [3] 108% | [4] 101% | [5] 98.8% | [6] 106% | [7] 99.9% | [8] 111% | [9] 101% | [10] 107%

C(=C\c1ccncc1)/c1ccncc1
inactive: [1] 98.7% | [2] 96.4% | [3] 90.8% | [4] 101% | [5] 107% | [6] 87.9% | [8] 96.5% | [9] 107% | [10] 115%
active: [7] 5.51%

CC(C)C(=O)OCCOc1ccc(C(C)(C)C)cc1
inactive: [1] 103% | [2] 99.4% | [3] 101% | [4] 102% | [5] 102% | [6] 97.7% | [7] 84.8% | [8] 88.4% | [9] 101% | [10] 108%

C=CC(=O)OC1CCC(C(C)(C)CC)CC1 (stereo not given)
inactive: [1] 108% | [2] 106% | [3] 110% | [4] 103% | [5] 105% | [6] 115% | [7] 100% | [8] 109% | [9] 105% | [10] 105%

O=Cc1ccc(Cl)c(Cl)c1
inactive: [1] 99.1% | [2] 98.1% | [3] 106% | [4] 97% | [5] 107% | [6] 68.5% | [7] 96.5% | [8] 102% | [9] 109% | [10] 104%

CC(=O)OC(C)c1cccc(C#N)c1 (stereo not given)
inactive: [1] 103% | [2] 94.7% | [3] 104% | [4] 94.8% | [5] 108% | [6] 91.3% | [7] 103% | [8] 98.6% | [9] 104% | [10] 113%

CCN(CC)CCOC(=O)Nc1c(C(C)C)cccc1C(C)C
inactive: [1] 109% | [2] 104% | [3] 93.5% | [4] 104% | [5] 128% | [6] 117% | [7] 92.8% | [8] 95.3% | [9] 105% | [10] 117%

COc1ccc(NNS(=O)(=O)O)cc1
inactive: [1] 98.3% | [2] 95% | [3] 116% | [4] 85.1% | [5] 105% | [6] 80.3% | [7] 96% | [8] 95.3% | [9] 103% | [10] 104%

CC1(C)OC(=O)CC1=O
inactive: [1] 98.6% | [2] 76.1% | [3] 108% | [4] 97.9% | [5] 104% | [6] 81.2% | [7] 86.4% | [8] 69% | [9] 98.4% | [10] 99.6%

COC1=C(OC)C(=O)C(SC/C=C(\C)CCCC(C)CCCC(C)CCCC(C)C)=CC1=O (stereo not given)
inactive: [1] 14% | [2] 40.9% | [3] 67.4% | [4] 38.3% | [8] 17.8% | [9] 66% | [10] 94.4%
active: [5] 2.16% | [6] -13.1% | [7] -6.14%

CC12CCC3c4ccc(O)cc4CCC3C1CCC2=O (stereo not given)
inactive: [1] 104% | [2] 97% | [3] 113% | [4] 98.1% | [5] 105% | [6] 104% | [7] 70% | [8] 92.3% | [9] 94.5% | [10] 103%

ClCc1cccc2c(CCl)cccc12
inactive: [1] 61.5% | [2] 74.9% | [4] 54.5% | [5] 16.7% | [6] 89.4% | [7] 79.4% | [8] 57.7% | [10] 77.9%
active: [3] -4.83% | [9] -74.3%

CC(=O)c1cccc(N(C)S(=O)(=O)c2ccc(C)cc2)c1
inactive: [1] 93% | [2] 95.7% | [3] 90.4% | [4] 92.8% | [5] 104% | [6] 72.3% | [7] 82.9% | [8] 95.9% | [9] 94% | [10] 116%

Cc1ccnc(Nc2nc3ccccc3[nH]2)n1
inactive: [1] 104% | [2] 108% | [3] 103% | [4] 97.4% | [5] 100% | [6] 99.5% | [7] 103% | [8] 108% | [9] 94% | [10] 113%

Nc1c(O)c(S(=O)(=O)O)c(O)c2c1C(=O)c1ccccc1C2=O
active: [5] 8.34% | [7] 7.56% | [10] 6.29%
inactive: [1] 21.5% | [2] 41.2% | [3] 39% | [4] 42.6% | [6] 14.4% | [8] 19% | [9] 59.6%

CCOC(=O)c1cc(C)[nH]c(=O)c1C#N
inactive: [1] 97.5% | [2] 101% | [3] 93.6% | [4] 97.3% | [5] 114% | [6] 104% | [7] 74.4% | [8] 98.5% | [9] 100% | [10] 114%

COc1ccc(C)cc1NC(=O)SC(C)C
inactive: [1] 102% [100 µM] | [2] 89.6% [100 µM] | [3] 104% [100 µM] | [4] 97% [100 µM] | [5] 103% [100 µM] | [6] 103% [100 µM] | [7] 88.7% [100 µM] | [8] 104% [100 µM] | [9] 102% [100 µM] | [10] 132% [100 µM]

COc1ccc(C2CCCCC2=O)cc1 (stereo not given)
inactive: [1] 108% | [2] 113% | [3] 113% | [4] 95.5% | [5] 108% | [6] 98.9% | [7] 106% | [8] 104% | [9] 105% | [10] 104%

COc1ccc2c(c1)Nc1ccccc1S2
inactive: [1] 104% | [2] 108% | [3] 101% | [4] 105% | [5] 109% | [6] 78.5% | [7] 98.9% | [8] 104% | [9] 98.7% | [10] 111%
